Source: PubChem BioAssay AID1117319 (Southern Research Institute, 2015)
Out of some 260,000 compounds screened, about 1,500 (0.58%) were called active. About 5% were inconclusive and are not listed.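 The calls were made as follows: active = inhibition above a set limit at one or more doses, reproduced on every date tested; inconclusive = results disagree between test dates, or hit never tested in dose response; inactive = the rest.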 These entries were drawn from the full list. Measured potencies and affinities stand elsewhere.

biological target: Virion infectivity factor (Human immunodeficiency virus type 1 group M subtype B (isolate BH10)) + Virion infectivity factor (Human immunodeficiency virus type 1 group M subtype B (isolate BRU/LAI)) + Virion infectivity factor (Human immunodeficiency virus type 1 group M subtype B (isolate PCV12)) + Virion infectivity factor (Human immunodeficiency virus type 1 group M subtype B (isolate HXB2)) + DNA dC->dU-editing enzyme APOBEC-3G (Homo sapiens) (UniProt P69720+P69721+P69722+P69723+Q9HC16); experiment: HIV-1 Vif–A3G interaction blockers – biochemical, TR-FRET, GST-Vif 1-94, biotin-A3G peptide, dose response retest, primary screen (AID 1117319); conditions: TR-FRET GST-Vif / biotin-A3G peptide binding; hits give high values;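 also: Vif residues 1-94 fused to GST binding biotinylated APOBEC3G peptide 110-148; 0% = full assay without inhibitor and 100% = GST in place of GST-Vif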

inhibition, inactive:
CC(=O)Nc1ccc(N2C(=O)CC(Sc3nc(C)cc(C)n3)C2=O)cc1 (stereo not drawn) 2.02%
CN(C)S(=O)(=O)c1ccc(N2CCCC2)c(C(=O)Nc2ccc(N3CCOCC3)cc2)c1 -0.06%
CC(=O)NCCc1ccc(C(=O)COC(=O)c2cccn2C)cc1 -0.53%
O=C(N/N=C/c1ccc(Cl)cc1Cl)C1CCN(c2ncc(C(F)(F)F)cc2Cl)CC1 0.03%
COc1cccc(/C=C/C(=O)c2ccc3c(c2)OCCO3)c1OC -6.76%
COc1cccc(/C=C/C(=O)c2cccc([N+](=O)[O-])c2)c1OC -0.4%
COc1ccc(OC)c(/C=C/C(=O)c2ccc(Cl)cc2)c1 -4.03%
CN(C)/C=C/C(=O)/C=C/c1ccc(Cl)cc1Cl 0.37%
COc1ccc(NC(=O)/C=C/c2cc(Br)ccc2OC)cc1 -0.44%
COc1ccc(/C=C/C(=O)c2ccccc2)c(OC)c1 2.19%
NNC(=O)/C=C/c1ccc(Cl)cc1Cl -9.79%
COc1ccc(C(=O)/C=C/c2ccc(OC)cc2OC)c(O)c1 -6.99%
Cn1c(=O)c2c(nc(CN3CCN(Cc4ccccc4)CC3)n2Cc2ccc(F)cc2)n(C)c1=O 8.38%
COc1cccc(CNC(=O)CCc2nc3cc(S(=O)(=O)N4CCOCC4)ccc3n2C)c1 -1.52%
COc1ccc(-c2nnc(SCC(=O)c3ccc[nH]3)o2)cc1 0.99%
O=C(Oc1ccccc1-c1nnco1)c1ccc(Cl)cc1 5.13%
COc1ccc(C=CC(=O)c2cc(O)ccc2O)cc1 -0.99%
COc1ccccc1C=CC(=O)C=Cc1ccccc1OC 7.01%
COc1ccc(/C=C/C(=O)c2ccc(OC)cc2OC)cc1 -1.1%
COc1ccccc1/C=C/C(=O)c1ccccc1 3.38%
Cc1nc(C(=O)N/N=C/c2[nH]ncc2Br)cs1 8.49%
COc1ccc(O)c(C(=O)c2cnn(S(=O)(=O)c3ccc(C)cc3)c2)c1 4.82%
CC1(C)CN(c2ccccc2)N(Cc2ccc(F)cc2)C1=O -1.71%
NC(=O)C1(C(=O)O)OC1(c1ccc(Cl)cc1)c1ccccc1Cl (stereo not drawn) 5.1%
CCN(CC)CCCNC(=O)c1ccc2c(SCC(=O)O)c3c(nc2c1)CCC3 27.5%
CCOc1ccc(NC(=O)c2ccc3c(SCC(=O)O)c4c(nc3c2)CCCC4)cc1 2.98%
CC(C)CCNC(=O)c1ccc2c(SCC(=O)O)c3c(nc2c1)CCCC3 25.7%
COc1cc(NC(=O)c2ccc3c(SCC(=O)O)c4c(nc3c2)CCC4)cc(OC)c1OC 22.2%
CN1CCN(C(=O)c2ccc(CN3CCOCC3)cc2)CC1 -3.34%
Cc1cc(NS(=O)(=O)c2ccc(NC(=O)CSc3nnc(-c4ccco4)n3C)cc2)nc(C)n1 2.91%
O=C(Nc1ccccc1Cl)Nc1ccnn1C1CCN(C(=O)c2cscn2)CC1 5.94%
C=CCn1c(SCC(=O)NC2CC2)nc2ccccc2c1=O 1.47%
O=C(/C=C/Nc1ccc(F)cc1)c1ccco1 10.5%
O=C(/C=C/Nc1ccc(Oc2ccccc2)cc1)c1ccco1 12.6%
NS(=O)(=O)c1ccc(NC(=O)C2CCCN(S(=O)(=O)c3ccc(F)cc3)C2)cc1 (stereo not drawn) -11.9%
COc1cccc(N(CC(=O)NCc2cccnc2)S(C)(=O)=O)c1 -2.81%
Cc1ccc(N(CC(=O)NCc2cccnc2)S(C)(=O)=O)cc1C -4.47%
O=C(Nc1ccccc1N1CCOCC1)c1ccc(Br)o1 7.09%
CN1CCN(c2ccccc2NC(=O)c2ccc(Br)o2)CC1 0.41%
O=C(O)c1cc(-c2ccc(N3CCOCC3)cc2)nn1-c1ccc(F)cc1 18.4%
Cn1cnc(S(=O)(=O)N2CCc3ccccc32)c1 3.79%
c1cc2c3c(cccc3c1)NC1(CCCC1)N2 2.08%
c1cc2c3c(cccc3c1)NC1(CCCCC1)N2 10.4%
Cc1cc(=O)[nH]c(SCCCOc2ccc3c(c2)CCC3)n1 -0.15%
Cn1c(SCC(=O)NCc2ccco2)nnc1-c1cccs1 -8.22%
CCn1c(SCC(=O)NC(=O)NCc2ccco2)nnc1-c1cccs1 -5.61%
CCn1nnnc1SCC(=O)NCc1ccco1 21.2%
CC(C)n1nnnc1SCC(=O)NCc1ccco1 20%
Clc1ccccc1Cc1noc(CN2CCCCC2c2ccccn2)n1 (stereo not drawn) 2.88%
COc1cccc(OCc2nnc(SCC(=O)N3c4ccccc4Sc4ccc(Cl)cc43)o2)c1 8.84%
O=C(CN(C(=O)Cn1nnc(-c2ccc(F)cc2)n1)c1cnc2ccccc2c1)NCC1CCCO1 (stereo not drawn) -11.4%
Cc1cc(=O)n2[nH]c(-c3sccc3-n3c(C)ccc3C)cc2n1 -3.07%
Cc1cc(C)n2nc(-c3ccsc3-n3c(C)ccc3C)cc2n1 16.4%
O=C(c1ccccc1)c1n[nH]c(-c2ccccc2)cc1=O 0.47%
CCOC(=O)N1CCC(NC(=O)c2cnn3cccnc23)CC1 -2.64%
O=C(O)CCCC(=O)Nc1c(F)c(F)c(F)c(F)c1F 3.4%
O=C(CCSCCC(=O)Nc1c(F)c(F)c(F)c(F)c1F)Nc1c(F)c(F)c(F)c(F)c1F -9.21%
CN(C)c1nc(NNC(=O)c2ccccc2)nc(N(C)C)n1 -5.34%
C=CCn1c(SCC(=O)c2cccs2)nc2sc(C)c(C)c2c1=O -46.6%
C=CCn1c(SCC(=O)Nc2cc(C)on2)nc2sc(C)c(C)c2c1=O -2.76%
CCN(CC(=O)Nc1c(F)cccc1F)C(=O)c1ccc2c(c1)S(=O)(=O)N=C1CCCCCN12 -6.51%
COc1cc(/C=C/C(=O)OCC(=O)NCC2CCCCC2)ccc1O -4.25%
O=C(/C=C/c1ccc(O)c(O)c1)c1ccccc1O 13.2%
